Hit rate of the full screen: of about 370,000 compounds, about 6,800 (1.8%) were called active. Many of the other results were omitted from the sample, so actives are more common in it than they were. A number with no mark means an inactive call.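 How the source made its calls: active means activation above a cutoff set at the mean of all screened compounds plus 3 SD (cut at about 10% in these data); inactive means the rest.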

In this assay the test system is Nuclear hormone receptor DAF-12 (Heterodera glycines), GAL4 fusion. In words: hgDAF-12 GAL4 fusion reporter activation – cell-based, luminescence, HEK293, UAS-luciferase, primary screen (AID 687014).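 Further: 0% = DMSO wells and 100% = sodium butyrate wells.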 Conditions: HEK293 GAL4-hgDAF12 UAS-luciferase reporter, agonist luminescence; at 6.8 µM; stronger effect = higher value; normalized to butyrate control.
With `O=C(NN=Cc1ccccc1)c1ccccc1`, the activation is 12.9% (active).
In the case of `O=C(Nc1ccccc1F)c1ccc(S(=O)(=O)N2CCCCCC2)cc1`, the activation is 4.61%.
For the compound `COc1ccc(NC(=O)c2cc([N+](=O)[O-])ccc2NC(=O)CNC2CCCCC2C)c(OC)c1` (stereo unspecified), the activation was 1.77%.
For the compound `COc1ccccc1N1CCN(/N=C/c2ccc(O)cc2O)CC1`, the activation is 13% (active).
As to `CC(=O)c1ccccc1NC(=O)COC(=O)C1COc2ccccc2O1` (stereo unspecified), the activation was 24.1% (active).
As for `CNCC(O)CN1CCN(c2ccccc2OC)CC1` (stereo unspecified), the activation is -4.94%.
Next, `Cc1ccc(NC(=O)Nc2cc(C)nn2-c2ccccc2)cc1`: 0.6%; `O=C(NC1CCCCN(Cc2ccc(Cl)cc2)C1=O)c1ccc(Br)cc1` (stereo unspecified): -3.05%; `C=CCc1c(C)nc2cc(-c3ccccc3)[nH]n2c1=O`: 11.2% (active).
`O=C(Nc1nnc(SCc2c(Cl)cccc2Cl)s1)C1CCCO1` (stereo unspecified): the activation was 3.2%.
In the case of `O=C(Nc1ccccc1Cl)c1ccc2nsnc2c1` it was 12.6% (active); in that of `C=C1C(C(C)C)N(C)C2=NC(c3ccccc3)CC(=O)N12` (stereo unspecified), -2.06%.
For `CC(=O)Oc1ccc2c(=O)oc(-c3ccc([N+](=O)[O-])cc3)nc2c1`, the activation was 0.03%.
Next, `Cc1ccc(C(=O)C2CCN(CC(=O)NCCC(C)C)CC2)cc1`: -0.75%.
For the compound `CC(=O)c1ccc(NC(=O)c2sc3nc4n(c(=O)c3c2C)CCCCC4)cc1`, the activation is 6.99%.
Take `O=C(CSc1nnc(-c2cccc(Cl)c2)n1Cc1ccco1)Nc1ccc(OCc2ccccc2)cc1`: the activation was -1.62%.
On to `CC(C)(C)C1CCC(=NNC(=O)c2ccc(Br)o2)CC1` (stereo unspecified), for which the activation was 11.6% (active).
With `COc1ccc(C(=O)OCCN2CCN(C3CN(Cc4cn(Cc5ccccc5F)nn4)S(=O)(=O)C3)CC2)cc1OC` (stereo unspecified), the activation is -1.46%.
`O=C(COC(=O)c1ccc(O)cc1O)NNC(=O)c1cccs1`: the activation was 0.57%.
Regarding `COc1ccc(C(=O)Nc2nncs2)c(OC)c1`, the activation is 10.4% (active).
Turning to `COC(=O)C1CN(CCc2ccccc2)CCS(=O)(=O)N1Cc1ccc(F)cc1` (stereo unspecified), the activation is 2.5%.
For the compound `Cn1c(-c2ccco2)nc2cc3ccccc3cc21`, the activation was 19.3% (active).
Consider `CCNC(=O)C1(C)CCN(C(=O)c2ccccc2)C1` (stereo unspecified), for which the activation is 2.75%.
In the case of `COCC(=O)N1CCCC(C(=O)c2ccc(C(F)(F)F)cc2)C1` (stereo unspecified) it was -2.29%.
As to `O=C(NCCc1ccc(C(F)(F)F)cc1)c1ccc2c(c1)OCO2`, the activation is 0.07%.
In the case of `CCS(=O)(=O)N1Cc2ccccc2CC1C(=O)Nc1nc2ccc(F)cc2s1` (stereo unspecified) it was 10.2%.
`Cc1ccc(-c2csc(NCCc3nc4cc(Cl)c(Cl)cc4n3CCOCCO)n2)cc1`: the activation is 0.43%.
With `O=C(c1ccco1)N1CCN=C1SCc1cccc(Cl)c1`, the activation is -5.1%.
Regarding `COC(=O)[C@]12C[C@H](CC(=O)N3CCN(C(=O)C4CC4)CC3)C(=O)N(CCC3=CCCCC3)C1=C[C@H](C(C)C)O[C@@H]2C1CC1`, the activation is 1.54%.
Turning to `CCCC[C@H]1C2CC(OC(=O)NCc3ccccc3)C(C2)[C@H]2CCCCN21` (stereo partly specified), the activation is -3.36%.
Consider `CCS(=O)(=O)n1nc(-c2ccc(OC)cc2)nc1SC`, for which the activation was 2.82%.
`COc1ccc(/C=C2\N=C3CCCN3C2=O)cc1`: the activation was 13% (active).
Consider `CNC(=O)/C(=C\C=C\c1ccccc1)NC(=O)c1ccc([N+](=O)[O-])cc1`, for which the activation was 1.17%.
Turning to `O=C1Nc2ccccc2OC1CC(=O)N1CCCCCCC1` (stereo unspecified), the activation was 3.97%.
With `CCC(=O)NC(=Nc1nc2ccccc2s1)NC(=O)CC`, the activation is 12.5% (active).
On to `CCCCCCCCN1C(=O)[C@@H](CC(=O)NCCCC)C[C@@]2(C(=O)OC)C1=C[C@H](C(C)(C)C)O[C@@H]2C`, for which the activation is 0.13%.
`COc1ccc(CN(CCN2CCOCC2)C(=O)c2ccc(C)cc2)cc1OC`: the activation is 2.69%.
Next, `CC(C)C(=O)NCc1cc(-c2ccc(Cl)cc2)no1`: -0.54%; `Cc1sc2ncnc(N3CCC(C(=O)NNC(=O)c4ccc(F)cc4)CC3)c2c1C`: -1.73%; `c1ccc(Nc2nc(-c3ccncc3)cs2)nc1`: 14.5% (active).
`CN(Cc1c(F)cccc1Cl)C(=O)CNC(=O)c1ccc2c(c1)OCO2`: the activation was 7.57%.
With `O=C1C(C=NCC2CCCO2)=C(O)c2ccccc21` (stereo unspecified), the activation was 13.2% (active).
Next, `O=C(CCCOc1ccccc1)NNC(=O)c1ccc(Cl)cc1`: -0.32%; `O=C(NNC(=S)NC1CCCCC1)c1ccccc1Cl`: -1.15%.
As to `C#CCN([C@@H](C)C(=O)OCC)S(=O)(=O)c1ccc(Br)cc1F`, the activation is 3.49%.
Take `CCCCC(=O)N[C@@H]1CC[C@@]23CCCN2C(=O)CCC[C@H]3[C@H]1C`: the activation was 0.52%.
As to `Cc1ccccc1Nc1nc(N)nc(CN2CCN(c3ccccn3)CC2)n1`, the activation is -1.77%.
`COCCNC(=O)c1ccc2nc(Cc3ccc(OC)c(OC)c3)oc2c1`: the activation was 4.83%.
With `O=C(NC1CCCCCCC1)c1cccs1`, the activation is 2.58%.
As for `C/C(=N\NC(=O)c1ccoc1C)c1ccccc1O`, the activation is 11.5% (active).
For the compound `COc1ccnc(NC(=S)N2CCN(c3ncc(C(F)(F)F)cc3Cl)CC2)c1`, the activation was 2.05%.
In the case of `CC(C)n1c(O)c(N=Nc2ccccn2)c2ccccc21` it was 1.77%; in that of `CC(C)C(=O)Nc1cccc(NC(=O)c2ccc([N+](=O)[O-])cc2Cl)c1`, -0.06%; in that of `Brc1ccc(-c2noc(-c3ccccc3)n2)o1`, 15.9% (active).
Next, `CCCC[C@H](C(=O)N(CC)c1ccccc1)[C@@H](O)c1ccc2ccccc2c1`: -1.89%; `CSc1ccc(Oc2cccc3c2S(=O)(=O)N([C@H](C)c2ccccc2)C[C@@H](COCc2ccccc2)O3)cc1C`: 1.48%; `O=C(NCCS(=O)(=O)N1CCN(c2ccccc2F)CC1)c1ccc(Br)o1`: 0.09%.
`COc1ccc(NC(=O)N2CCC(Cc3ccccc3)CC2)cc1`: the activation is 1.2%.
Next, `CC(Sc1nc2cc(Cl)ccc2s1)C(=O)Nc1ccc2c(c1)OCO2` (stereo unspecified): 7.08%.
In the case of `COc1cc(/C=N/Nc2nc3ccccc3s2)ccc1O` it was 15% (active); in that of `O=C(OC12CCCN(C1)/C(=C/c1ccccc1)C2)c1ccco1` (stereo unspecified), -2.49%.
Next, `Cc1ccc(Cc2c(-c3ccc(C)cc3)nc3c4ccccc4ccn23)cc1`: 0.89%; `COc1ccc(C2COC(=O)C2=N)c(NC(=O)c2ccccc2)c1` (stereo unspecified): 4.88%.
Take `O=C(Cc1ccccc1)Nc1ccc(C(=O)Nc2ccccc2C(=O)O)cc1`: the activation was 0.23%.
`CC(C)(C)c1ccc(/C=C/C(=O)NCCCn2ccnc2)cc1`: the activation is 3.86%.
Regarding `Cc1ccccc1C(=O)NC(=S)NC1CC1`, the activation is 0.72%.
For `O=C(COC(=O)CNC(=O)c1ccccc1F)NCC(F)(F)F`, the activation is -2.85%.
In the case of `CN1CCN(S(=O)(=O)c2ccc(NC(=O)c3ccco3)cc2)CC1`, the activation is 3.6%.
As for `CCCNC(=O)c1c(Cl)cnn1-c1ccc(C)cc1`, the activation was 14.5% (active).
Next, `COC(=O)C[C@@H]1CC[C@@H]2[C@@H](COc3ccc(NC(=O)Nc4ccc(F)c(F)c4)cc3C(=O)N2C)O1`: 0.28%.
Consider `Cc1cccc(N2CCN(C(=O)c3cccc(N4C(=O)C5C6C=CC(C6)C5C4=O)c3)CC2)c1C` (stereo unspecified), for which the activation is -1.08%.
Next, `O=C1C2C3C=CC(C4CC34)C2C(=O)N1/N=C/c1ccc(-c2ccccc2[N+](=O)[O-])o1` (stereo unspecified): -3.65%; `O/N=C(\c1ccc2c(c1)OCCO2)C1CCCCC1`: -1.1%.
For `Cc1cccc(-n2ncc(Cl)c(Cl)c2=O)c1`, the activation was -2.03%.
Consider `O=C(CCc1ccccc1)Nc1ccc(NC(=O)C2CC2)nc1`, for which the activation was -1.22%.
In the case of `CCN1C(=O)[C@@H]2[C@@H](c3ccc(-c4cccc(Cl)c4)cc3)N3CCC[C@@]3(C(=O)OC)[C@@H]2C1=O` it was -0.28%; in that of `CCOC(=O)c1cc(S(=O)(=O)NCCc2ccc(OC)c(OC)c2)cn1C`, 0.63%; in that of `CC(C)(C)OC(=O)NCc1cc(F)ccc1/C=C/S(=O)(=O)NCCc1ccccc1`, 0.64%.
Consider `COc1ccc(C(=O)N2CCCN(C)CC2)c(OC)c1`, for which the activation is -2.22%.
In the case of `O=C(CSc1nc2ccccc2s1)NN=Cc1ccc(O)cc1O` it was -1.39%.
In the case of `COc1cccc(C(NC(C)=O)c2nc(-c3cnc4ccccc4c3)cs2)c1` (stereo unspecified) it was -1%; in that of `COc1ccc(CNC(=O)COc2ccccc2C(=O)c2cnn(-c3ccccc3)c2)cc1OC`, 13.4% (active).
Regarding `Cc1ccnc(NC(=O)CCNS(=O)(=O)c2ccc(C)c(C)c2)c1`, the activation was 17.1% (active).
As to `COc1cccc(NC(=O)CSc2nccn(-c3ccc4c(c3)OCCO4)c2=O)c1`, the activation is 0.16%.
For `O=C(Nc1cccc(Cl)c1)OC1CC2CC1[C@H]1CCCCN1[C@H]2Cc1ccccc1` (stereo partly specified), the activation is -4.33%.
`O=C(NCc1ccco1)C1CCCN(S(=O)(=O)c2ccc(Cl)s2)C1` (stereo unspecified): the activation was 2.01%.
